The list is not random: actives were taken first. Their share in the collection is about 17%.
DT40 TDP1 CPT – growth inhibition of DT40 Tdp1-/-;hTDP1 cells with camptothecin (screen for TDP1 inhibitors). chicken DT40 Tdp1-/-;hTDP1 cells + 20 nM CPT, ATP luminescence, 48 h. Potency, µM (series often up to 46.2 µM), for the others: top-dose activity change, negative = growth inhibition, usual class: inhibitors. 12% of 420,000 active. AID 686979; further: on the % scale 0 is the no-effect control and ±100 the full control effect; nearly all actives have a fitted effect of over 55% in size
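Chicken DT40 Tdp1-/- cells complemented with human TDP1, 400 cells/well, exposed to compounds plus 20 nM camptothecin for at least 48 h at 37 C; viability read as ATP content by CellTiter-Glo luminescence.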
TDP1 cell noCPT – qHTS for Inhibitors of human tyrosyl-DNA phosphodiesterase 1 (TDP1): qHTS in cells in absence of CPT. 15% of 420,000 active. DT40 Tdp1-/- hTDP1 cells, no CPT, ATP luminescence, 48 h. Potency, µM (doses to about 46.2 µM), without a hit: top-dose activity change, negative = growth inhibition, usual class: inhibitors; further: on the % scale 0 is the no-effect control and ±100 the full control effect; nearly all actives have a fitted effect of over 55% in size
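Luminescent ATP content (CellTiter-Glo) served as the growth readout. Knockout chicken DT40 cells expressing human TDP1 were exposed to compounds without camptothecin for a minimum 48 hr at 37 °C.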
TGFb inhibitor – blocks TGF-b signaling; 1.2% of 410,000 active; Potency, µM (doses to about 46.1 µM), for inactives: at the top dose activity, negative = inhibition, hits mostly inhibitors; HepG2 CAGA-GFP TGF-b/SMAD3 reporter, GFP fluorescence, 18 h; TGF-beta stimulated, 500 pg/mL final; further: on the % scale 0 is the no-effect control and ±100 the full control effect; nearly all actives have a fitted effect of over 65% in size
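Inhibition was scored as loss of TGF-beta-induced (500 pg/mL final, 18 hours, 37 degrees C) GFP in HEPG2 cells carrying a CAGA-GFP reporter, in DMEM with 1% FBS. Well GFP was summed per cell; Activity was normalised to unstimulated and stimulated DMSO wells, then concentration-response fitting.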
ATXN2 expr inh – ATXN2 expression inhibition; HEK-293 ATXN2-luciferase reporter, luminescence, 24 h; Potency, µM (highest dose often 57 µM), inactives show top-dose activity change, negative = inhibition, usual class: inhibitors; 0.72% of 360,000 active; AID 1745845; further: on the % scale 0 is the no-effect control and ±100 the full control effect; nearly all actives have a fitted effect of over 55% in size
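ATXN2-luciferase reporter cells (luciferase flanked by upstream and downstream ATXN2 gene portions) were treated 24 h at 37 °C with compounds at up to 57 uM. SteadyGlo luminescence gave expression; GF-AFC fluorescence gave viability.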
HepG2 tox-1 – counter-screen for TGF-b inhibitors: cytotoxicity in HepG2 cells; Potency, µM (doses to about 46.1 µM), inactives show at the highest dose activity change, negative = cytotoxicity, most hits filed as cytotoxic; 0.76% of 410,000 active; HepG2 CAGA-GFP viability, ATP luminescence, 18 h
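HepG2 CAGA-GFP cells (1000/well, DMEM with 1% FBS) received compound, then TGF-beta at 500 pg/mL final, and were incubated 18 hours at 37 degrees C. Viability was read by CellTiter-Glo luminescence. Media-only wells were set as complete cell-killing and DMSO as no toxicity.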
ATXN viability – reduces viability in counter-screen for ATXN expression inhibitors. 0.49% of 400,000 active. S2 cells (HEK-293 line with an ATXN2-luciferase reporter) viability, CellTiter-Fluor protease fluorescence, 24 h. AID 651635. Potency, µM (top dose mostly 56.7 µM), usual class: cytotoxic; further: nearly all actives have a fitted effect of over 40% in size
TGFb confirm – TGF-b pathway inhibition, cherry-pick retest | 63% of 1,600 active | HepG2 CAGA-GFP TGF-b reporter, GFP fluorescence, 18 h; cells stimulated with TGF-beta, 500 pg/mL | shares compounds with TGFb inhibitor | Potency, µM (highest dose often 46.1 µM), without a hit: at the top dose activity, negative = inhibition, hits mostly inhibitors; further: on the % scale 0 is the no-effect control and ±100 the full control effect; nearly all actives have a fitted effect of over 65% in size
HepG2 tox-2 – counter-screen for TGF-b inhibitors: cytotoxicity in HepG2 cells; shares compounds with TGFb inhibitor; HepG2 CAGA-GFP viability, ATP luminescence, 18 h; cells stimulated with TGF-beta, 500 pg/mL; Potency, µM (doses to about 46.1 µM), for the others: at the highest dose activity, negative = cytotoxicity, usual class: inhibitors; 27% of 1,600 active; further: on the % scale 0 is the no-effect control and ±100 the full control effect; nearly all actives have a fitted effect of over 70% in size
TGFb CCL64 inh – TGF-b inhibition, CCL64 orthogonal assay; CCL64 CAGA-GFP reporter, TGF-b stimulated, GFP fluorescence, 18 h; Potency, µM (titrated, usually from 46.1 µM), for inactives: top-dose activity, negative = inhibition, actives largely listed as inhibitors; 41% of 1,600 active; shares compounds with TGFb inhibitor; further: nearly all actives have a fitted effect of over 65% in size
COP TGFb inh – validation of TGF-b inhibitors in HepG2 COP promoter reporter. shares compounds with TGFb inhibitor. HepG2 COP-GFP TGF-b reporter, GFP fluorescence, 18 h; cells stimulated by added recombinant TGF-beta. Potency, µM (series often up to 46.1 µM), inactives show at the highest dose activity, negative = inhibition, actives largely listed as inhibitors. 3% of 1,600 active. AID 720537; further: nearly all actives have a fitted effect of over 70% in size
* hit, by the source's call; i = inactive; ? = inconclusive; . = no result given. The call rests on the fitted dose curve; in most records, active means well fitted curve in the direction sought with a large enough effect; inconclusive means small, poorly fitted or top-dose-only effect, or another doubt; inactive means no such curve, though single readings can be large; an effect the other way counts as inactive or inconclusive. Potency means the concentration at half of the fitted maximal effect.

SMILES	DT40 TDP1 CPT	TDP1 cell noCPT	TGFb inhibitor	ATXN2 expr inh	HepG2 tox-1	ATXN viability	TGFb confirm	HepG2 tox-2	TGFb CCL64 inh	COP TGFb inh
Cc1cc(C)cc(-n2ccn(Cc3ccccc3C)c(=O)c2=O)c1	-21%	-29%	?	.	-22%	.	.	.	.	.
O=C(Nc1ccc(F)cc1)c1nc(S(=O)(=O)Cc2ccccc2)ncc1Cl	2.1µM*	1.6µM*	5µM*	?	7.1µM*	.	3.3µM*	15µM*	2.6µM*	?
CNc1c2cccc(C)c2nc2c(C(=O)NCCN(C)C)cccc12	0.18µM*	0.18µM*	1.1µM*	?	-7%	.	0.58µM*	0.52µM*	1.3µM*	69%
CN(C)c1ncnc2c1ccn2C1OC(CO)C(O)C1O (centres undefined)	3.3µM*	8.2µM*	0.22µM*	1%	0.13µM*	i	0.23µM*	1.3µM*	6.5µM*	25%
Cc1ccc2c(c1)nnn2C1CCN(CC(=O)Nc2ccccc2N2CCOCC2)CC1	18µM*	23µM*	10µM*	-28%	-48%	?	?	?	?	10%
Cc1cc(C)c(NC(=O)CSc2nc(=O)n(Cc3ccncc3)c3c2CCC3)c(C)c1	9%	5%	-9%	1%	-2%	i	.	.	.	.
CC1CCC(C(=O)N(c2cc(C#CC(C)(C)C)sc2C(=O)O)C2CCC(O)CC2)CC1 (centres undefined)	.	.	.	14%	.	.	.	.	.	.
COc1ccc(N(CC(=O)NCc2ccc(F)cc2)C(=O)c2snc(C(N)=O)c2N)cc1	5%	-1%	24%	2%	-1%	i	.	.	.	.
Cc1ccc(Sc2ccc(C(=O)N3CCOCC3)cc2[N+](=O)[O-])cc1	?	?	-12%	-22%	-9%	i	.	.	.	.
COc1cc2c(cc1OC)C(=O)CC2	.	.	.	21%	.	i	.	.	.	.
Cc1onc(-c2ccccc2)c1C(=O)Oc1cccnc1	-14%	2%	-8%	.	-13%	.	.	.	.	.
CC(=O)NS(=O)(=O)c1ccc(N2C(=O)c3ccccc3C2=O)cc1	5%	-3%	-1%	.	0%	i	.	.	.	.
CCCCn1nnnc1C(c1ccccc1OC(F)(F)F)N1CCN(C/C=C/c2ccccc2)CC1 (centres undefined)	?	?	13µM*	-25%	-16%	?	18µM*	-19%	?	21%

Screening results from PubChem BioAssay.
